From PubChem BioAssay AID1159580 (chemical genetic matrix, 2015)
Screen size: about 5,500 compounds; about 2,000 (36%) were called active. About 18% were inconclusive and are not listed. Cut-off read from the data, not from the text of the source: active = normalized growth mostly below about 0.91 (no sharp cut-off); inconclusive = no clear call, values can overlap the other calls; inactive = mostly above about 0.92. Some of the results follow.

Experiment: chemical genetic growth profiling, strain panel (AID 1159580);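 note: tested at 20 µM; growth read once vehicle control cultures reached saturation at 30 °C; 1 = growth at the plate median or of vehicle wells; lower values mean less growth of the strain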
Details: growth OD

Measured: normalized growth

COc1cc([C@@H]2c3cc4c(cc3[C@H](O)[C@H]3COC(=O)[C@H]23)OCO4)cc(OC)c1OC
inactive: S. cerevisiae deletion strains, locus YJR075W, strain HOC1, stronger effect = lower value 1.03 | S. cerevisiae deletion strains, locus YKL009W, strain mrt4, stronger effect = lower value 1.04 | S. cerevisiae deletion strains, locus YKL068W, stronger effect = lower value 1.01 | S. cerevisiae deletion strains, locus YKL085W, strain MDH1 (second series), stronger effect = lower value 1.01 | S. cerevisiae deletion strains, locus YKL085W, strain MDH1, stronger effect = lower value 1.01 | S. cerevisiae deletion strains, locus YKL160W, strain elf1, stronger effect = lower value 1 | S. cerevisiae deletion strains, locus YKL190W, strain CNB1, stronger effect = lower value 1.01 | S. cerevisiae deletion strains, locus YKR001C, strain vps1, stronger effect = lower value 1.01 | S. cerevisiae deletion strains, locus YKR026C, strain gcn3, stronger effect = lower value 1.01 | S. cerevisiae deletion strains, locus YKR091W, strain srl3, stronger effect = lower value 1.01 | S. cerevisiae deletion strains, locus YLL001W, strain dnm1, stronger effect = lower value 0.984 | S. cerevisiae deletion strains, locus YLL026W, stronger effect = lower value 1 | S. cerevisiae deletion strains, locus YLL041C, strain sdh2, stronger effect = lower value 1.01 | S. cerevisiae deletion strains, locus YLR027C, strain aat2, stronger effect = lower value 1.01 | S. cerevisiae deletion strains, locus YLR039C, strain RIC1, stronger effect = lower value 1.02 | S. cerevisiae deletion strains, locus YLR058C, strain SHM2, stronger effect = lower value 1.01 | S. cerevisiae deletion strains, locus YLR102C, strain apc9, stronger effect = lower value 1.01 | S. cerevisiae deletion strains, locus YLR113W, strain HOG1, stronger effect = lower value 0.924 | S. cerevisiae deletion strains, locus YLR221C, strain rsa3, stronger effect = lower value 1.02 | S. cerevisiae deletion strains, locus YLR258W, strain gsy2, stronger effect = lower value 1.02 | S. cerevisiae deletion strains, locus YLR262C, strain YPT6 (second series), stronger effect = lower value 1.01 | S. cerevisiae deletion strains, locus YLR262C, strain YPT6, stronger effect = lower value 1.05 | S. cerevisiae deletion strains, locus YLR268W, strain sec22, stronger effect = lower value 1.06 | S. cerevisiae deletion strains, locus YLR320W, strain mms22, stronger effect = lower value 1.05 | S. cerevisiae deletion strains, locus YLR330W, strain CHS5, stronger effect = lower value 1.01 | S. cerevisiae deletion strains, locus YLR342W, strain FKS1 (second series), stronger effect = lower value 1.02 | S. cerevisiae deletion strains, locus YLR342W, strain FKS1, stronger effect = lower value 1.02 | S. cerevisiae deletion strains, locus YLR357W, strain rsc2, stronger effect = lower value 1.05 | S. cerevisiae deletion strains, locus YLR370C, strain arc18, stronger effect = lower value 1.02 | S. cerevisiae deletion strains, locus YLR371W, strain rom2, stronger effect = lower value 1.02 | S. cerevisiae deletion strains, locus YLR384C, strain iki3, stronger effect = lower value 0.998 | S. cerevisiae deletion strains, locus YLR418C, strain cdc73, stronger effect = lower value 1.02 | S. cerevisiae deletion strains, locus YML016C, strain PPZ1, stronger effect = lower value 1.01 | S. cerevisiae deletion strains, locus YML032C, strain rad52, stronger effect = lower value 1.05 | S. cerevisiae deletion strains, locus YML120C, strain ndi1, stronger effect = lower value 1.02 | S. cerevisiae deletion strains, locus YML124C, strain tub3, stronger effect = lower value 1 | S. cerevisiae deletion strains, locus YMR058W, strain fet3, stronger effect = lower value 1.02 | S. cerevisiae deletion strains, locus YMR078C, strain ctf18, stronger effect = lower value 1.02 | S. cerevisiae deletion strains, locus YMR125W, strain sto1, stronger effect = lower value 1.01 | S. cerevisiae deletion strains, locus YMR129W, stronger effect = lower value 1.01 | S. cerevisiae deletion strains, locus YMR205C, strain PFK2, stronger effect = lower value 1.03 | S. cerevisiae deletion strains, locus YMR223W, strain ubp8, stronger effect = lower value 0.985 | S. cerevisiae deletion strains, locus YMR231W, strain pep5, stronger effect = lower value 1.01 | S. cerevisiae deletion strains, locus YMR263W, strain SAP30, stronger effect = lower value 1.02 | S. cerevisiae deletion strains, locus YMR307W, strain GAS1, stronger effect = lower value 0.994 | S. cerevisiae deletion strains, locus YNL067W, strain RPL9B, stronger effect = lower value 1.03 | S. cerevisiae deletion strains, locus YNL071W, strain lat1, stronger effect = lower value 1.01 | S. cerevisiae deletion strains, locus YNL128W, strain TEP1, stronger effect = lower value 1.02 | S. cerevisiae deletion strains, locus YNL153C, strain GIM3, stronger effect = lower value 1.03 | S. cerevisiae deletion strains, locus YNL183C, strain NPR1, stronger effect = lower value 0.926 | S. cerevisiae deletion strains, locus YNL209W, strain ssb2, stronger effect = lower value 1.02 | S. cerevisiae deletion strains, locus YNL233W, strain BNI4, stronger effect = lower value 1.03 | S. cerevisiae deletion strains, locus YNL248C, strain rpa49, stronger effect = lower value 1.01 | S. cerevisiae deletion strains, locus YNL250W, strain rad50, stronger effect = lower value 1.01 | S. cerevisiae deletion strains, locus YNL271C, strain bni1, stronger effect = lower value 1.01 | S. cerevisiae deletion strains, locus YNL298W, strain CLA4, stronger effect = lower value 1.01 | S. cerevisiae deletion strains, locus YNL307C, strain MCK1, stronger effect = lower value 1 | S. cerevisiae deletion strains, locus YNL322C, strain KRE1 (second series), stronger effect = lower value 1.01 | S. cerevisiae deletion strains, locus YNL322C, strain KRE1, stronger effect = lower value 1.01 | S. cerevisiae deletion strains, locus YNR049C, strain mso1, stronger effect = lower value 1 | S. cerevisiae deletion strains, locus YNR052C, strain pop2, stronger effect = lower value 1.01 | S. cerevisiae deletion strains, locus YOL006C, strain TOP1, stronger effect = lower value 1.07 | S. cerevisiae deletion strains, locus YOL012C, strain htz1 0.833 | S. cerevisiae deletion strains, locus YOL147C, strain pex11, stronger effect = lower value 1 | S. cerevisiae deletion strains, locus YOR001W, strain rrp6, stronger effect = lower value 1.01 | S. cerevisiae deletion strains, locus YOR061W, strain CKA2, stronger effect = lower value 1.01 | S. cerevisiae deletion strains, locus YOR069W, strain VPS5, stronger effect = lower value 1.01 | S. cerevisiae deletion strains, locus YOR070C, strain gyp1, stronger effect = lower value 1.02 | S. cerevisiae deletion strains, locus YOR080W, strain dia2, stronger effect = lower value 1.01 | S. cerevisiae deletion strains, locus YOR083W, strain WHI5, stronger effect = lower value 1.01 | S. cerevisiae deletion strains, locus YOR106W, strain vam3, stronger effect = lower value 1.02 | S. cerevisiae deletion strains, locus YOR136W, strain idh2, stronger effect = lower value 1 | S. cerevisiae deletion strains, locus YOR144C, strain elg1, stronger effect = lower value 1.01 | S. cerevisiae deletion strains, locus YOR184W, strain ser1, stronger effect = lower value 1.02 | S. cerevisiae deletion strains, locus YOR231W, strain MKK1, stronger effect = lower value 0.947 | S. cerevisiae deletion strains, locus YOR265W, strain rbl2, stronger effect = lower value 1.01 | S. cerevisiae deletion strains, locus YOR270C, strain vph1, stronger effect = lower value 0.996 | S. cerevisiae deletion strains, locus YOR290C, strain snf2, stronger effect = lower value 0.98 | S. cerevisiae deletion strains, locus YOR316C, strain cot1, stronger effect = lower value 1.01 | S. cerevisiae deletion strains, locus YPL051W, strain arl3, stronger effect = lower value 1.01 | S. cerevisiae deletion strains, locus YPL055C, strain LGE1, stronger effect = lower value 1.04 | S. cerevisiae deletion strains, locus YPL078C, strain atp4, stronger effect = lower value 0.997 | S. cerevisiae deletion strains, locus YPL106C, strain sse1, stronger effect = lower value 1.03 | S. cerevisiae deletion strains, locus YPL240C, strain hsp82, stronger effect = lower value 1.02 | S. cerevisiae deletion strains, locus YPL241C, strain CIN2, stronger effect = lower value 1.01 | S. cerevisiae deletion strains, locus YPL256C, strain CLN2, stronger effect = lower value 0.942 | S. cerevisiae deletion strains, locus YPR119W, strain clb2, stronger effect = lower value 1.01 | S. cerevisiae deletion strains, locus YPR141C, strain kar3, stronger effect = lower value 1.01 | S. cerevisiae deletion strains, locus YPR163C, strain tif3, stronger effect = lower value 1.02 | S. cerevisiae deletion strains, locus YPR167C, strain met16, stronger effect = lower value 1.01 | S. cerevisiae deletion strains, strain wtn01, stronger effect = lower value 1.03 | S. cerevisiae strains, strain wild type, stronger effect = lower value 1.01
